# Laboratory results from PubChem BioAssay (Tox21).
# Unmarked numbers belong to inactive results. Records with an inconclusive call do not appear. A call without a number means that no potency is given here. Calls of active or inactive are those of the source. Unless noted, the call rests on the fitted dose curve; in most records, active means well fitted curve in the direction sought with a large enough effect in the repeat runs; inconclusive means weak or mixed curves; inactive means no such curve, though single readings can be large; an effect the other way counts as inactive or inconclusive.
# Assays:
# [1] = target: Estrogen receptor beta (Homo sapiens) (UniProt Q92731); assay: qHTS assay to identify small molecule agonists of the estrogen receptor beta (ER-beta) signaling pathway (AID 1259377; active means well fitted activation curve with a large enough effect in the signal ratio in the repeat runs, not every such curve was filed as active; the % refers to the signal ratio)
# Estrogen receptor beta (Homo sapiens), sequence (Q92731 whole entry, looked up): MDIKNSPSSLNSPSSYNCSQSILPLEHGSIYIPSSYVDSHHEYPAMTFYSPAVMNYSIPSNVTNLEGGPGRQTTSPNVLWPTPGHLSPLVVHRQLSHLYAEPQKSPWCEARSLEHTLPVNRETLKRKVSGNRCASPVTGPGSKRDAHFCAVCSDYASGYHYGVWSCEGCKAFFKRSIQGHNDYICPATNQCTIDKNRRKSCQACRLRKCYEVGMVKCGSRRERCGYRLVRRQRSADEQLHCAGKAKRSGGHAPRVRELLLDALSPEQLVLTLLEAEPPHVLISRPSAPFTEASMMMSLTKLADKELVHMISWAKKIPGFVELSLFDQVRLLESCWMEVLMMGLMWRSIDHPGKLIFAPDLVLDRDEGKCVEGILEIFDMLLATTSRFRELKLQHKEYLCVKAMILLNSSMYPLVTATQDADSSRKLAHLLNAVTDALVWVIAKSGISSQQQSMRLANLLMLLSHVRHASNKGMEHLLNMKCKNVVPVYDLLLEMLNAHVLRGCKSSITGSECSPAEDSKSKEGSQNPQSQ
# Method in brief: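 HEK293T ER-beta-UAS-bla; 2% charcoal-stripped FBS; cells pre-incubated 6 hr, compound 16 hr, 37C/5% CO2; LiveBLAzer B/G FRET substrate 2 h RT; fluorescence intensity read.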
# [2] = target: Estrogen receptor beta (Homo sapiens) (UniProt Q92731); assay: qHTS assay to identify small molecule antagonists of the estrogen receptor beta (ER-beta) signaling pathway (AID 1259378; active means well fitted inhibition curve with a large enough effect in the signal ratio in the repeat runs, not every such curve was filed as active; the % refers to the signal ratio; further: potency means the concentration at half of the fitted maximal effect)
# Method in brief: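 ER-beta-UAS-bla HEK293T (GripTite) cells in 2% charcoal-stripped FBS medium were preincubated 6 hr at 37C, dosed with compound, then stimulated with 1 nM E2 (final) for 16 hr; beta-lactamase reporter read by B/G FRET fluorescence after 2 hr substrate loading.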
# [3] = qHTS assay to identify small molecule agonists of the androgen receptor (AR) signaling pathway in the presence of an antagonist - cell viability counter screen (AID 1259379); further: nearly all actives have a fitted effect of over 25% in size; further: potency means the concentration at half of the fitted maximal effect
# Method in brief: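 MDA-kb2 cells (MMTV-luciferase, AR/GR), 3,000/well, 5 h attachment, then 3.0 µM nilutamide (final) and compounds at 15 concentrations. Viability by CellTiter-Fluor fluorescence after 16 h at 37 °C, 0% CO2, in the reporter wells.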
# [4] = qHTS assay to identify small molecule agonists of the estrogen receptor beta (ER-beta) signaling pathway - cell viability counter screen (AID 1259380); further: nearly all actives have a fitted effect of over 30% in size
# Method in brief: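 ER-beta-UAS-bla HEK293T cells in medium with 2% charcoal-stripped FBS, pre-incubated 6 hr, then treated 16 hr at 37C. Cytotoxicity read in the same wells by CellTiter-Glo luminescence after 30 min at room temperature.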
# [5] = target: Androgen receptor (Homo sapiens) (UniProt P10275); assay: qHTS assay to identify small molecule agonists of the androgen receptor (AR) signaling pathway in the presence of an antagonist (AID 1259381; calls by dose curve; further: nearly all actives have a fitted effect of over 15% in size)
# Androgen receptor (Homo sapiens), sequence (P10275 whole entry, looked up): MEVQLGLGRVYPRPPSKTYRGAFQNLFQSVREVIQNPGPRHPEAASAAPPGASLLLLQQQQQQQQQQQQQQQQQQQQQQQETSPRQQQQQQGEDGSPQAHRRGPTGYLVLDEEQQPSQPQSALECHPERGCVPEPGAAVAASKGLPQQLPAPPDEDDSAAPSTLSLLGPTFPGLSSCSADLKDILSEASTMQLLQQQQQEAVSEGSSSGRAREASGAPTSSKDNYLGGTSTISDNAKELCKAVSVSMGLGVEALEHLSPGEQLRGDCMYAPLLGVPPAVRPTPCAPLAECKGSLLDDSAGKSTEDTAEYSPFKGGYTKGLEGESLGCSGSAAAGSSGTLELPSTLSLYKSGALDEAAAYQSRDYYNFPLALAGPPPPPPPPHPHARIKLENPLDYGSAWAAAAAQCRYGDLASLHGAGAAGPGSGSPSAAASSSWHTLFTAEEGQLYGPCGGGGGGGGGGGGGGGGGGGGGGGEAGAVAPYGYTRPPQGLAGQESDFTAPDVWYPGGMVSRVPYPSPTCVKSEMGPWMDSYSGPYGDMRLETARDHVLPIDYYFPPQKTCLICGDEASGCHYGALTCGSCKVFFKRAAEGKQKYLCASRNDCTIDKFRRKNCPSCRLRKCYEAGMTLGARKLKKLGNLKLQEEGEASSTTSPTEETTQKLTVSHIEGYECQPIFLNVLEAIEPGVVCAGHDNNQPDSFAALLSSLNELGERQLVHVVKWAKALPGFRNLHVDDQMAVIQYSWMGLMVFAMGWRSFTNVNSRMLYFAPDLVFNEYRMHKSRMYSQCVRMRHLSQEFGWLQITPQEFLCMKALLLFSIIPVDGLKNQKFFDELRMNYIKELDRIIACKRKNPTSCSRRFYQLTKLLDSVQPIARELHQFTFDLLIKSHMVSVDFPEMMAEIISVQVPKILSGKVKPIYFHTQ
# Method in brief: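 MDA-kb2 cells carrying MMTV-luciferase (AR/GR responsive), 3,000 cells/well, co-treated with 3.0 uM nilutamide final. Compounds at 15 concentrations, 16 hr at 37C without CO2. Luciferase luminescence read after 30 min with ONE-Glo.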
# [6] = qHTS assay to identify small molecule antagonists of the estrogen receptor beta (ER-beta) signaling pathway - cell viability counter screen (AID 1259382); further: series mostly up to about 92 µM; nearly all actives have a fitted effect of over 55% in size
# Method in brief: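 ER-beta-UAS-bla HEK293T cells in 2% charcoal-stripped FBS medium, treated with compound plus 1 nM 17-beta-estradiol for 16 h at 37C. Viability read by CellTiter-Glo luminescence after 30 min at room temperature in the same wells.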
# [7] = target: Estrogen receptor (Homo sapiens) (UniProt P03372); assay: qHTS assay to identify small molecule agonists of the estrogen receptor alpha (ER-alpha) signaling pathway in the presence of an antagonist (AID 1259383; calls by dose curve; further: top concentration of the series differs between compounds; nearly all actives have a fitted effect of over 15% in size)
# Estrogen receptor (Homo sapiens), sequence (P03372 whole entry, looked up): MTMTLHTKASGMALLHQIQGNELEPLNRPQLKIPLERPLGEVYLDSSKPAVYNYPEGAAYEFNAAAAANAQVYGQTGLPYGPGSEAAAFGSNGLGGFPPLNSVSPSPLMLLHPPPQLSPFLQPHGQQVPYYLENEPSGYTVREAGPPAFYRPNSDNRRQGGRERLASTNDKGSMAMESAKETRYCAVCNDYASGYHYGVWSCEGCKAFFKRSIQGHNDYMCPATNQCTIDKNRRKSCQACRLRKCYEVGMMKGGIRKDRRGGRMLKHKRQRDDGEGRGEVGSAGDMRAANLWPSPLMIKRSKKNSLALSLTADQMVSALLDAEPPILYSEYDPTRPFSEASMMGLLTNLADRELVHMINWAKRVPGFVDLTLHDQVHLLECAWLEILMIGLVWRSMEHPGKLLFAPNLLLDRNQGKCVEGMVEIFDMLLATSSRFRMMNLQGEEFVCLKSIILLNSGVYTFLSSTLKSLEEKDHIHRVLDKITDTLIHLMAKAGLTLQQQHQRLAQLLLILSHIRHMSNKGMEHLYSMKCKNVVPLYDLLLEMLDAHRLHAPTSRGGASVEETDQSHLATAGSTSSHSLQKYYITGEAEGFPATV
# Method in brief: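 VM7Luc4E2 cells express endogenous full-length ER-alpha with an ERE-luciferase reporter and were hormone-deprived for 5 days. Compounds at 15 concentrations were added with 10.0nM ICI-182,780 for 22hr at 37C. Luminescence was read with ONE-Glo.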
# [8] = qHTS assay to identify small molecule agonists or antagonists of the thyroid stimulating hormone receptor (TSHR) signaling pathway - wild type cell line counter screen (AID 1259384; calls by dose curve)
# Method in brief: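 Wild-type HEK293 cells were plated 18 h at 37 C/5% CO2, pin-dosed with compound plus Ro20-1724 medium, held 30 min at room temperature, then given cAMP-d2 and anti-cAMP-cryptate; fluorescence was read after 1 h. Fifteen concentrations, triplicate.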
# [9] = target: Thyrotropin receptor (Homo sapiens) (UniProt P16473); assay: qHTS assay to identify small molecule antagonists of the thyroid stimulating hormone receptor (TSHR) signaling pathway (AID 1259385; calls by dose curve; further: nearly all actives have a fitted effect of over 20% in size)
# Thyrotropin receptor (Homo sapiens), sequence (P16473 whole entry, looked up): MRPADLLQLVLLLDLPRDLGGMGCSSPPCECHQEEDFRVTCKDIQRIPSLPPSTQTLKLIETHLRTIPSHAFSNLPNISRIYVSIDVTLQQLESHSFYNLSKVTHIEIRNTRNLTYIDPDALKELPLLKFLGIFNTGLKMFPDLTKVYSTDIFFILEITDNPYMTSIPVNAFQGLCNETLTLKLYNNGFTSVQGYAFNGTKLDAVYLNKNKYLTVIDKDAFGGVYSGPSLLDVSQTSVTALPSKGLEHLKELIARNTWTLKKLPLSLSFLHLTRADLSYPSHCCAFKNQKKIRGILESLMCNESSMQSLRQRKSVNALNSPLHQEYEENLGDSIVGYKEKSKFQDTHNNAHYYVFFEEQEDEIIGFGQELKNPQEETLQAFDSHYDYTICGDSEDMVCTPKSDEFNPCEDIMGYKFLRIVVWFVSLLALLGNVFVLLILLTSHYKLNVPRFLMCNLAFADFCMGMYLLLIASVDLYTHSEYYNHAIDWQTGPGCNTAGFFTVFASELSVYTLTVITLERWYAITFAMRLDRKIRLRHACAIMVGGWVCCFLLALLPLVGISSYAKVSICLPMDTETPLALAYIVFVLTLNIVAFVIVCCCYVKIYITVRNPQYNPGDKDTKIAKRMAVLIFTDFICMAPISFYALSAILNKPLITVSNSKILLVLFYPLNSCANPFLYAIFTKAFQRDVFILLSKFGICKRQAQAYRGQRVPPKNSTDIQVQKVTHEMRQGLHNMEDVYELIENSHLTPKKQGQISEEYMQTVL
# Method in brief: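 TSHR-HEK293 cells were plated and held 18 h at 37C/5% CO2, then given compound plus Ro20-1724 and stimulated with TSH at 1.5 ng/mL final. After 30 min at room temperature, cAMP was detected with cAMP-d2/anti-cAMP-cryptate (1 h) by fluorescence.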
# [10] = qHTS assay to identify small molecule agonists of the estrogen receptor alpha (ER-alpha) signaling pathway in the presence of an antagonist - cell viability counter screen (AID 1259386);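 further: series mostly up to about 92 µM; cells exposed to compounds for 22 h at 37 °C before the viability read; nearly all actives have a fitted effect of over 30% in size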
# Method in brief: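 Cell viability in VM7Luc4E2 cells (endogenous full-length ER-alpha) measured by CellTiter-Fluor fluorescence in the same wells as the luciferase screen. Cells pre-cultured 5 days in charcoal-stripped serum, then treated 22 h with compounds at 15 concentrations plus 10.0nM ICI-182,780.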
SMILES,Potency [1],Potency [2],Potency [3],Potency [4],Potency [5],Potency [6],Potency [7],outcome [8],Potency [9],Potency [10]
O=C(Nc1ccccc1)c1cc([N+](=O)[O-])ccc1Cl,inactive,48.6 µM (active),inactive,inactive,inactive,inactive,inactive,inactive,inactive,inactive
C[C@H]1C[C@H]2[C@@H]3CCC4=CC(=O)C=C[C@]4(C)[C@@]3(F)[C@@H](O)C[C@]2(C)[C@@]1(O)C(=O)COP(=O)(O)O,inactive,inactive,inactive,inactive,–,inactive,inactive,inactive,inactive,inactive
O=C(c1ccco1)N1CCNCC1,inactive,inactive,inactive,inactive,inactive,inactive,–,inactive,inactive,inactive
CC1(C)CC(O)CC(C)(C)N1[O],inactive,inactive,inactive,inactive,–,inactive,inactive,inactive,inactive,inactive
O=C(O)c1cc(C(=O)O)c(C(=O)O)cc1C(=O)O,inactive,inactive,inactive,inactive,inactive,inactive,inactive,–,–,inactive
Clc1nc2ccccc2nc1Cl,inactive,inactive,24.6 µM (active),inactive,–,inactive,inactive,inactive,inactive,inactive
CC(O)CN (stereo unspecified),inactive,inactive,inactive,inactive,–,inactive,inactive,inactive,inactive,inactive
O=C1OC(=O)C2CC=CCC12 (stereo unspecified),inactive,inactive,inactive,inactive,–,inactive,inactive,inactive,inactive,inactive
CCOC(OCC)OCC,inactive,inactive,inactive,inactive,–,inactive,inactive,inactive,inactive,inactive
C=CCCC,inactive,inactive,inactive,inactive,–,inactive,inactive,–,–,inactive
O=C(OC1C[C@H]2CC[C@@H](C1)[N+]21CCCC1)C(O)(c1ccccc1)c1ccccc1 (stereo partly specified),inactive,inactive,inactive,inactive,inactive,inactive,–,inactive,inactive,inactive
O=C(c1ccc(Cl)cc1)c1ccc(Cl)cc1,inactive,inactive,inactive,inactive,inactive,inactive,inactive,inactive,inactive,inactive
CC(C(=O)O)c1ccc2c(c1)Cc1cccnc1O2 (stereo unspecified),inactive,inactive,inactive,inactive,inactive,inactive,–,inactive,inactive,inactive
OCCc1ccncc1,inactive,inactive,inactive,inactive,–,inactive,inactive,inactive,inactive,inactive
COC(=O)c1cc(Cl)ccc1[N+](=O)[O-],inactive,inactive,inactive,inactive,–,inactive,inactive,inactive,inactive,inactive
O=C1C=CCCC1,inactive,inactive,inactive,inactive,–,inactive,inactive,inactive,inactive,inactive
CCCCCCCCCCCCCCCCC(=O)O,inactive,inactive,inactive,inactive,inactive,inactive,–,inactive,inactive,inactive
CC(O)C(C)O (stereo unspecified),inactive,inactive,inactive,inactive,–,inactive,–,inactive,inactive,inactive
Cc1ccccc1CCO,inactive,inactive,inactive,inactive,–,inactive,inactive,inactive,inactive,inactive
CCCCCCCCNC,inactive,inactive,inactive,inactive,–,inactive,–,inactive,inactive,inactive
C=C[Si]1(C)O[Si](C)(C=C)O[Si](C)(C=C)O[Si](C)(C=C)O1 (stereo unspecified),inactive,inactive,inactive,inactive,–,inactive,–,inactive,inactive,inactive
O=[N+]([O-])c1ccccc1CCO,inactive,inactive,inactive,inactive,–,inactive,–,inactive,inactive,inactive
Cc1ccc2ccccc2c1[N+](=O)[O-],inactive,inactive,inactive,inactive,–,inactive,inactive,inactive,inactive,inactive
CCCC1CCCC(=O)O1 (stereo unspecified),inactive,inactive,inactive,inactive,–,inactive,inactive,inactive,inactive,inactive
